Experimental data reported in paper PMC4336329 (PLoS ONE, 2015).
Screen size: about 310,000 compounds; about 14,000 (4.5%) showed an effect of 50% or more. Effects have a minus sign here. The entries come from a sample that favours strong results as a whole.

Molecular target: human ether-à-go-go-related gene (hERG) potassium channel (human, UniProt Q12809)
Experiment: primary screen, population patch clamp on CHO cells stably expressing hERG; higher = less effect of the substance
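Further: peak tail current of the secondary pulse compared with the same well before compound.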

Sequence of human ether-à-go-go-related gene (hERG) potassium channel (Q12809 whole entry, looked up): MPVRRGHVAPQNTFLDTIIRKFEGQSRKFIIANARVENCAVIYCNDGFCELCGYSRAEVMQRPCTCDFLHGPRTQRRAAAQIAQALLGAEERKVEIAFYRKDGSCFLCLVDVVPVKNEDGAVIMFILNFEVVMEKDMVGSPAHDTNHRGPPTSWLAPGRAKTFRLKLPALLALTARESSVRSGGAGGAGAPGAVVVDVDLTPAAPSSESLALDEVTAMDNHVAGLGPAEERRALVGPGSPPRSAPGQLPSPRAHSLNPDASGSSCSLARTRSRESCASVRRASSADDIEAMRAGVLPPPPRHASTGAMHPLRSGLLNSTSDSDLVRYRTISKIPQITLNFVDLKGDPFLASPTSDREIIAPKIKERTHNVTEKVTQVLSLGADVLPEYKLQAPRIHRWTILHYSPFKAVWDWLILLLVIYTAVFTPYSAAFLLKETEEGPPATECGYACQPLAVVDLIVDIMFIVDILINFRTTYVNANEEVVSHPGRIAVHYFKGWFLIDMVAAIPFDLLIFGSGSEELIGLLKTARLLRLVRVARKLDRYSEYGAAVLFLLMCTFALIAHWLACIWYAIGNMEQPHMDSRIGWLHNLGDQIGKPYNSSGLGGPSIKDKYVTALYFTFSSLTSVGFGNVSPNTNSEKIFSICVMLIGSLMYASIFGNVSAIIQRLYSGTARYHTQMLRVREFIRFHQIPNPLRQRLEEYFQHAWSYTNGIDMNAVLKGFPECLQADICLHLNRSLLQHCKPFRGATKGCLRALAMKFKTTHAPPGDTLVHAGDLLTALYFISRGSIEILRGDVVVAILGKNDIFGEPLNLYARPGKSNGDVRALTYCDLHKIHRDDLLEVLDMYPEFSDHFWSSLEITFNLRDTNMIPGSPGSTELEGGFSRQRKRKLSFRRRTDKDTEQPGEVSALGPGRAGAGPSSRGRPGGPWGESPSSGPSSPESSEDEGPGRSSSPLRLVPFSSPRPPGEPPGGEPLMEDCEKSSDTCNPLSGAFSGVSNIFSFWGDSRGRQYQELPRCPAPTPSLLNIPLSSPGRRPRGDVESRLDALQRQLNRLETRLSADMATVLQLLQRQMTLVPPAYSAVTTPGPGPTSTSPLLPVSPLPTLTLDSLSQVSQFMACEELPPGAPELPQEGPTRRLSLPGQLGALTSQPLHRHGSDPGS

Compound	hERG current change (%, negative = inhibition) at 10uM
Cc1ccccc1OCC(O)Cn1c(=N)n(CCN2CCOCC2)c2ccccc21.Cl (centres unmarked)	-61.5%
Cc1onc(-c2ccccc2)c1C(=O)N1CCN(S(=O)(=O)c2ccccc2Br)CC1	-1.99%
CCC(=O)N1CCN(c2ccc(NC(=S)NC(=O)COc3ccccc3)cc2)CC1	-21.6%
O=C(NCC1CCCO1)c1ccc(COc2ccc(F)cc2)o1 (centres unmarked)	-5.59%
O=S(=O)(c1ccc(F)cc1)N1CCN(CC(O)COCc2cccs2)CC1 (centres unmarked)	-18.5%
N#Cc1ccc(Oc2nc(Nc3ccc(F)cc3)nc(N3CCCC3)n2)cc1	1.63%
Cc1cccc(C)c1-n1nnnc1S(=O)(=O)Cc1ccccc1Cl	-18.2%
O=C(CCN1CCN(Cc2ccccc2)CC1)Nc1cccc(Cl)c1	-70.6%
CC1CCCC(C)N1CCCNC(=O)c1ccc2c(c1)NC(=O)c1ccccc1S2 (centres unmarked)	4.54%
CC(C)N1CCC(N2CCN(Cc3cccnc3)CC2CCO)CC1 (centres unmarked)	20.3%
CCN(c1cccc(C)c1)S(=O)(=O)c1nnc(NC(=O)c2ccco2)s1	3.8%
Cc1nnc(NC(=O)c2csc3c2CCC(C)C3)s1 (centres unmarked)	13.9%
Fc1ccc(CNCCc2ccc3c(c2)OCO3)cc1	-3.52%
Cc1c(C(=O)N2CCN(C(=O)c3ccco3)CC2)sc2nc(-c3ccc(F)cc3)cn12	-76.9%
CCCN(CC(=O)Nc1ccccc1C)C(=O)c1ccc(C(=O)c2ccccc2)cc1	-25.9%
CN(CCC#N)C(=O)COC(=O)c1ccc2c(=O)n3c(nc2c1)CCC3	35%
O=C(Nc1c2c(nn1-c1ccc([N+](=O)[O-])cc1)CS(=O)(=O)C2)c1ccco1	-64.7%
O=C(O)c1cc(-c2cccc(Cl)c2)nc2nc(N3CCCCC3)sc12	8.18%
COc1ccc(C(C(=O)NCCC(C)C)N(CCO)C(=O)c2snc(C(N)=O)c2N)cc1 (centres unmarked)	-1.26%
Cn1c(=O)c2cn(-c3ccc4c(c3)OCCO4)cc2n(C)c1=O	11.3%
CCOc1ccc(S(=O)(=O)Nc2ccc(C(=O)NCCCN3CCCC3=O)cc2)cc1	0.2%
CCC(=O)Nc1cccc(-c2nnc(-c3cccc(NC(=O)CC)c3)o2)c1	7.83%
COC(=O)c1c(NC(=O)Cc2ccccc2)sc2c1CC(C)(C)NC2(C)C	-11.1%

Compound	hERG current change (%, negative = inhibition) at 10uM
O=C(CN1CCN(c2ccccn2)CC1)Nc1ccc2ccccc2c1	-43.9%
O=C1CCN(Cc2nnnn2CC2CCCO2)c2ccccc2N1 (centres unmarked)	2.18%
NNC(=O)CC12CC3CC(C1)CC(n1ncnn1)(C3)C2	-15.1%
CCCCOC(=O)c1ccc(NC(=O)CSc2nncn2C)cc1	-4.57%
Cc1sc2ncnc(NCc3ccco3)c2c1C	-16.3%
COc1ccc2ccccc2c1CNCc1ccccn1.Cl	-51.8%
Cc1c(OC(C)C(=O)NCC(O)c2ccccc2)ccc2c3c(c(=O)oc12)CCC3 (centres unmarked)	-13.3%
CCOc1cc2[nH]c(=S)n(CCC(=O)NCc3ccco3)c(=O)c2cc1OCC	23.6%
CCn1ccnc1CN(C)C(=O)C1CCC(=O)N(Cc2cccc(F)c2)C1 (centres unmarked)	-11.9%
O=C(COc1ccc(Cl)cc1)N1CCN(S(=O)(=O)c2ccc(Cl)cc2)CC1	-11.9%
COc1ccc(C2=Nc3ccc(C)cc3C(c3ccccc3)N2CC(=O)NN)cc1 (centres unmarked)	-23.2%
CCCCCNc1nc(N2CCCC2)c2c(c1C#N)CCN(C)C2	-72.8%
CCN(CC)S(=O)(=O)c1ccc(N2CCOCC2)c(NC(=O)COc2ccccc2)c1	-11.1%
N#Cc1nc(COc2cccc(Cl)c2)oc1N1CCN(c2ccccc2)CC1	-4.18%
O=c1[nH]c(CSc2nnc(COc3ccccc3)n2-c2ccccc2)nc2ccccc12	-4.92%
Cc1noc(C)c1C(=O)OC(C)C(=O)N1CCc2ccccc21 (centres unmarked)	4.27%
CCCCCCN=C(C)c1c(O)n(CCCC)c(=O)[nH]c1=O	-8.21%
CC(C)/C=C/C(=O)N1CCC(N2CCC(C(=O)N3CCOCC3)CC2)CC1	11%
COc1ccc(CN(Cc2ccccn2)S(=O)(=O)c2ccc(-n3cnnn3)c(OC)c2)cc1	-47.2%
O=c1[nH]ncc2c3ccccc3n(Cc3ccccc3)c12	15.8%
CC(=O)N1CCN(Cc2nc3cc(NC(=O)COc4ccccc4)ccc3n2C)CC1.Cl	0.239%
O=C(Cn1cc(SCc2ccc(Cl)cc2)c2ccccc21)N1CCOCC1	-53.3%
CCOC(=O)c1c(C)c(C(=O)Nc2ccc(N(C)C)cc2)c(C)n1CC	-1.83%

Compound	hERG current change (%, negative = inhibition) at 10uM
C/C(=N/NC(=O)CN1CCN(Cc2ccccc2Cl)CC1)c1cccs1	-17.8%
O=C(c1cc2nc(-c3ccccc3)cc(-c3ccccc3)n2n1)N1CCN(C(=O)c2ccco2)CC1	-56.9%
CCN(CC)S(=O)(=O)N1CCC(C(=O)NCc2ccc(C)cc2)CC1	-16.9%
CN1CCN(C(=O)/C(=C\c2ccccc2)c2ccccc2)CC1	-59.9%
COc1cc(Cl)ccc1NC(=S)N(CCN(C)C)C(C)c1ccncc1 (centres unmarked)	-39.2%
COc1ccc(CCNC(=O)CCCOc2ccc(Cl)cc2)cc1OC	-15.3%
COc1ccccc1NS(=O)(=O)c1cc(-c2cc(C)no2)ccc1OC	-5.52%
CCOC(=O)c1ccc(N2CCN(C(=O)c3ccccc3)CC2)c(NC(=O)c2ccco2)c1	-71.5%
COc1ccc(C(=O)Nc2nc(C)c(C(C)=O)s2)cc1S(=O)(=O)N1CCOCC1	0.765%
COc1ccc(C(=O)NC2CC3CCCC(C2)N3Cc2ccccc2)cc1 (centres unmarked)	-53.5%
O=S(=O)(NCc1ccc(C(F)(F)F)cc1)c1ccc(-n2cnnn2)cc1	-22.2%
COc1cccc(C(=O)COc2ccc3c(C)cc(=O)oc3c2)c1	-70.8%
Cc1ccc(C)c(OCC(=O)NCC(c2ccco2)N2CCCCC2)c1 (centres unmarked)	-2.72%
O=C(CCCn1c(=S)[nH]c2ccsc2c1=O)NCc1ccco1	18.8%
COc1ccc(C(=O)NC(=S)NNC(=O)c2ccccc2C)cc1	17.7%
CS(=O)(=O)N(Cc1ccccc1)c1ccc(C(=O)NCCSCc2ccco2)cc1	-18%
CC(C)CC(=O)NS(=O)(=O)c1ccc(NS(C)(=O)=O)cc1	11.7%
COc1ccc(OCC(=O)Nc2ccc3c(c2)nc(CCN2CCC(C)CC2)n3C)cc1	-75.4%
O=C(NC(=S)Nc1cc(Cl)ccc1N1CCOCC1)c1ccc(-c2cccc(Cl)c2)o1	8.91%
COc1cc(C)c(NC(=S)Nc2cccc(Cl)c2C)cc1OC	11.1%
CCOc1ccc(CCNC(=O)C2CCN(S(=O)(=O)N3CC(C)CC(C)C3)CC2)cc1OCC (centres unmarked)	20.7%
COc1cccc(CNc2nc(C(F)(F)F)nc3ccccc23)c1	0.0262%
Cc1c(CC(=O)N2CCN(C(=O)C3COc4ccccc4O3)CC2)c(=O)oc2cc(O)c(Cl)cc12 (centres unmarked)	-52.4%

Compound	hERG current change (%, negative = inhibition) at 10uM
COc1ccc(CCNC(=O)/C(=C/c2cccnc2)NC(=O)c2ccccc2)cc1	-47.2%
CC1CN(C(=O)/C=C/c2ccc(SC(F)F)cc2)CC(C)O1 (centres unmarked)	-59.6%
Nn1c(SCC(=O)NC2CCCCC2)nnc1-c1ccccc1F	-3.17%
C=CCNc1c2c(nc3ncnn13)CC(C)CC2 (centres unmarked)	-14.8%
COc1ccccc1NS(=O)(=O)c1cc(NC(=O)C2CC2)ccc1N1CCOCC1	45.4%
COc1cc(NC(=O)CSc2nnc3ccc(-c4cccnc4)nn23)cc(OC)c1	-9.05%
CCCn1c(NCc2ccc3c(c2)OCO3)nc2ccccc21	12.6%
CCC(=O)Nc1nc(CC(=O)Nc2ccccc2)cs1	18.2%
CNC(=S)N1CCN(c2ccccc2OC)CC1	7.94%
CCOCCn1c(CN2CCN(C(=O)c3ccco3)CC2)nc2c1c(=O)n(C)c(=O)n2C	-3.37%
O=C(CSc1nc2ccccc2c(=O)[nH]1)N1CCN(c2ccccc2)CC1	14.1%
CCOc1ccc(OCCC(=O)N2CCN(S(=O)(=O)c3ccc(F)cc3)CC2)cc1	-6.61%
CCOC(=O)c1c(C)[nH]c(N=Nc2ccc(OC)cc2)c1C	-0.496%
COc1cc2c(cc1OC)C(c1cc3cc4c(cc3[nH]c1=O)OCO4)N(C(=O)C(C)C)CC2 (centres unmarked)	-4.79%
COC(=O)c1ccc(CSc2nnc(NC(=O)C3CC(=O)N(Cc4ccc(C)cc4)C3)s2)cc1 (centres unmarked)	8.78%
c1ccc(-c2cn(CC3CCCCC3)nn2)cc1	-1.74%
O=C(NCCSCc1c(F)cccc1Cl)c1ccc(CN2CCOCC2)cc1	-26.9%
Cc1ccc(N2C(=O)CC(N3CCN(c4ccccn4)CC3)C2=O)cc1 (centres unmarked)	-6.04%
CC(C)(C)NS(=O)(=O)c1ccc(NC(=O)Cc2ccccc2[N+](=O)[O-])cc1	1.66%
Cc1ccc(S(=O)(=O)N(C)c2nc3ccccc3[nH]c2=S)cc1	4.41%
